Screening results deposited in PubChem by several laboratories.
Rows were chosen to be rich in hits. Some 1.5% of all compounds tested hit in one or more screens of this group.
MRP reversal: compounds reversing MRP-mediated drug resistance; actives 0.04% (n = 85,000); H69AR cells + 2 uM doxorubicin, CellTiter-Glo, 72 h; differential viability (reversal), % at 10 µM; AID 602;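 active means viability drop by adding the cancer drug above about 55%, with treated viability meeting a 40% cutoff, limit read from the data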;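 further: viability without doxorubicin minus viability with 2 µM doxorubicin for each compound; larger differential means the compound sensitizes cells more to doxorubicin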
E-sel TNF inh: TNF alpha driven E-selectin expression inhibition; HUVEC TNFa-induced E-selectin immunofluorescence, high content; inhibition, % at 2 µM; actives 0.71% (n = 120,000); AID 1246;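 active means inhibition above the batch mean plus 3 SD, and confirmed as a hit on visual image review, cut at about 43% in these data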;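 further: 0% = TNF-stimulated DMSO wells and 100% = unstimulated control wells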
cytoskel mod: alters cytoskeleton assembly in HUVEC cells; inhibition, % at 2 µM; HUVEC TNFa F-actin phalloidin imaging, high content; actives 0.18% (n = 91,000);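 active means inhibition above the batch mean plus 3 SD and confirmed as a hit by visual image inspection, cut at about 30% in these data, passing the limit was not always enough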
VCAM1 TNFa inh: reduces TNF alpha induced VCAM1 expression in HUVEC; HUVEC TNFa-induced VCAM-1 immunofluorescence, high-content imaging; inhibition, % at 2 µM; actives 0.48% (n = 95,000);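 active means inhibition above the batch mean plus 3 SD, with images confirmed as a hit by eye, cut at about 37% in these data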;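 further: 0% = TNF-stimulated DMSO wells and 100% = unstimulated control wells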
MRP-1 activ: MRP-1 activation | H69AR cells + doxorubicin, viability rescue, CellTiter-Glo | viability increase, % at 10 µM | actives 0.61% (n = 140,000);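 active means viability gain under doxorubicin at or above a set limit, the compound median plus 3 SD, cut at about 4.7% in these data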;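 further: MRP-1 overexpressing cells given doxorubicin 25 µM after compound pretreatment; 18-22 h compound pretreatment then 72 h with doxorubicin before readout; 0% = doxorubicin-only wells and 100% = vehicle-treated cells without doxorubicin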
Active calls of the source: *; · = no result shown.

SMILES | MRP reversal | E-sel TNF inh | cytoskel mod | VCAM1 TNFa inh | MRP-1 activ
CCn1cc(S(=O)(=O)CC(=O)Nc2cc(C)ccc2C)c2ccccc21 | 5 | 62* | 8 | 26 | -2
N#C/C(C(=O)Oc1ccccc1)=C1/Nc2ccccc2-c2ccccc21 | 10 | -1 | -12 | -10 | -2
Cc1nc2c(ccc3nc(NC(=O)C(c4ccccc4)c4ccccc4)sc32)s1 | · | -2 | · | · | 15*
COc1ccc(NC(=O)COC(=O)CC23CC4CC(CC(C4)C2)C3)c([N+](=O)[O-])c1 | · | · | · | · | 0
Cc1ccc(-n2nnc3c(SCC(=O)N4CCN(c5ccccc5)CC4)ncnc32)cc1 | -6 | 7 | 3 | 92* | ·
CCOC(=O)N1CCN(C(=O)COc2cccc3c2CCN(Cc2cccc(C)c2)C3=O)CC1 | · | 69* | · | · | -1
CCOC(=O)c1sc(Nc2nc3cc4c(cc3s2)OCO4)cc1C | · | · | · | · | 4.7*
COc1ccccc1/C=N/NC(=O)C(=O)N1CCN(c2ccccc2OC)CC1 | · | 1 | · | · | -1
O=C(Nc1nc(-c2ccncc2)cs1)c1ccc(S(=O)(=O)N2CCOCC2)cc1 | 1 | 63* | 0 | -2 | 0
O=C(N/N=C/c1ccc(OCC(=O)N2CCCCC2)cc1)c1ccccc1 | · | -6 | -14 | 12 | -4
O=C(O)C(=O)/C(=C\c1ccccc1)c1ccc2ccccc2n1 | 12 | 91* | 6 | 2 | -3
C=CCc1c(C)nc(-c2ccccc2)nc1Nc1ccccc1O | · | · | · | · | -2
COc1cccc(C(C)NC(=O)c2c(F)cccc2Cl)c1 (stereo not given) | · | 61* | · | · | -1
CC(C)=C1SC(N2CCN(c3ccc(C)cc3)CC2)=NC1=O | 7 | 63* | -4 | 12 | 4
CC1CCCN(c2nc3nonc3nc2N2CCCC(C)C2)C1 (stereo not given) | -16 | -20 | -3 | 4 | 0
Cc1c(N=C/C=C2/N(C)c3ccccc3C2(C)C)c(=O)n(-c2ccccc2)n1C | 2 | -13 | -8 | -38 | -1
CCOc1ccc(S(=O)(=O)Nc2ccccn2)c2ccccc12 | -23 | -5 | 4 | 6 | -2
Cc1cccnc1Nc1nc(-c2ccccn2)cs1 | 0 | 19 | -4 | 94* | -6
CCn1cc(S(=O)(=O)CC(=O)NC2CCCCC2)c2ccccc21 | -3 | · | -6 | -2 | -1
O=C(c1ccco1)N1CCN(S(=O)(=O)Cc2ccc(Cl)cc2)CC1 | -15 | 19 | -5 | -10 | -2
C=CCN1C(c2cccc(C(F)(F)F)c2)=CS/C1=C(/C#N)c1nnc(N2CCOCC2)n1-c1ccccc1 | · | 72* | · | · | -4
CC1(C)CC(=O)C2=C(C1)NCN(Cc1ccc3c(c1)OCO3)C2 | 15 | 49* | 1 | 7 | -2
CCCN1CCc2[nH]c(=S)[nH]c(=O)c2C1 | · | 68* | · | · | -1
CC(=O)c1cccc(NS(=O)(=O)N(C)C)c1 | -4 | -27 | -2 | -2 | -1
Cc1ccc2nc(C)cc(Nc3ccc4c(c3)OCCO4)c2c1 | · | -4 | 5 | 22 | -2
SMILES | MRP reversal | E-sel TNF inh | cytoskel mod | VCAM1 TNFa inh | MRP-1 activ
Nc1c(C(=O)NC2CCCC2)c2nc3ccccc3nc2n1/N=C/c1ccco1 | 4 | -3 | 2 | 5 | -2
COc1ccc(S(=O)(=O)N2CCCC2C(=O)Nc2ccc(C)cc2)cc1 (stereo not given) | 1 | -9 | 1 | 97* | 1
CCc1nnc(NC(=O)CCC(=O)N2CCN(C3CCCCC3)CC2)s1 | -16 | 18 | -28 | 15 | 0
COc1cccc(Cn2nnc(C(=O)NCc3ccccc3Cl)c2N)c1 | 7 | · | 6 | 8 | 1
COCCNC(=O)C(C)Oc1ccc(Cl)cc1Cl (stereo not given) | · | 2 | -2 | 28 | -2
COC(=O)c1[nH]c2cc(OC)ccc2c1N | -7 | · | 14 | -7 | -1
COc1ccc(C2C3=C(CC(C)(C)CC3=O)Nc3cc4c(cc32)OCO4)cc1 (stereo not given) | 13 | 6 | -25 | 16 | 0
Cc1cccc(C(=O)NNC(=O)Nc2ccccc2)c1 | · | 65* | · | · | ·
O=C(Nc1nccs1)c1cccc(N2C(=O)c3cccc4c([N+](=O)[O-])ccc(c34)C2=O)c1 | · | -13 | -6 | 62* | -3
O=C(NCc1ccc(F)cc1)C(=O)NCC1OCCN1C(=O)c1cccs1 (stereo not given) | · | · | · | · | 5.3*
N#Cc1ccc(N2C(=O)[C@@H]3C(C(=O)c4ccc5ccccc5n4)=NN[C@@H]3C2=O)cc1 | · | · | · | · | 9.3*
C=CC(=O)Nc1ccc(Br)cc1 | 0 | 12 | -2 | 52* | -6
